Compound activity from PubChem.
The list is not random: actives were taken first. Their share in the collection is about 11%.
USP28 inh: inhibitors of human USP28 deubiquitinase; Ubiquitin carboxyl-terminal hydrolase 28 (Homo sapiens), Q96RU2; purified USP28, Ub-rhodamine cleavage fluorescence, 30 min; inhibition, % at 25 µM; 3% of 47,000 active
OTUD3 block: inhibitors of human OTUD3 deubiquitinase; OTU domain-containing protein 3 (Homo sapiens), Q5T2D3; purified OTUD3, Ub-rhodamine fluorescence, 2 h; inhibition, % at 25 µM; 0.7% of 47,000 active
USP30 inh: inhibitors of human USP30 deubiquitinase | Ubiquitin carboxyl-terminal hydrolase 30 (Homo sapiens), Q70CQ3 | purified USP30, Ub-rhodamine cleavage fluorescence | inhibition, % at 25 µM | 5.3% of 47,000 active
Target sequence (Q70CQ3 whole entry, looked up): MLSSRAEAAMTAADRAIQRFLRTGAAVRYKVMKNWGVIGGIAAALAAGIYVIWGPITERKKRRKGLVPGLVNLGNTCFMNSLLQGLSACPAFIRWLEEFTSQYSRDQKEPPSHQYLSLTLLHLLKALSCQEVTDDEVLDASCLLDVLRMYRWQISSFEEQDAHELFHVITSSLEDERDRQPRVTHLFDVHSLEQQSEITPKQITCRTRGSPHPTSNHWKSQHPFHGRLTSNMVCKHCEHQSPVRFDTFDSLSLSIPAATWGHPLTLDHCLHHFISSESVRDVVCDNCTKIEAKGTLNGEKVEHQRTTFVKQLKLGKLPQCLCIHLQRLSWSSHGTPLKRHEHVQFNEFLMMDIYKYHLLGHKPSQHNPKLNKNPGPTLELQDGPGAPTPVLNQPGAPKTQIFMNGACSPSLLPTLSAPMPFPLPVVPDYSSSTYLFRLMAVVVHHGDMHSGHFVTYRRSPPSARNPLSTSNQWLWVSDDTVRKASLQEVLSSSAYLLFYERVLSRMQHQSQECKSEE
USP17 inh: inhibitors of human USP17 deubiquitinase | Ubiquitin carboxyl-terminal hydrolase 17-like protein 5 (Homo sapiens), A8MUK1 | purified USP17, Ub-rhodamine cleavage fluorescence, 3 h | inhibition, % at 50 µM | 6.5% of 47,000 active | AID 1645855, 2021
Large screens that a line does not name were inactive. No stated cut-off is given here; in the data, active means inhibition above about 30%; inactive means the rest.

O=C(/C=C/c1ccc(OCc2ccccc2)cc1)N1CCN(C(c2ccccc2)c2ccccc2)CC1	none
O=C(C1CCCC1)N1CCCC2(COCCN(c3cccnc3)C2)C1 (stereo not drawn)	none (no result: USP28 inh, USP30 inh)
CSc1cccc(C(=O)Nc2ccc(-c3nc4ccccc4[nH]3)cc2)c1	USP30 inh 32, USP17 inh 63
COc1ccc(CNC(=O)Cn2cnc3c(c(C)c(C)n3-c3ccccc3)c2=O)cc1	USP30 inh 36
NCC(=O)N1CCCC(c2cncc(Oc3ccccc3)n2)C1 (stereo not drawn)	none
O=C(CSc1nnc(-c2ccccn2)n1-c1ccccc1)Nc1cccc2ccccc12	none
Cn1c(N)c(C(=O)Cn2nnc(-c3ccccc3Cl)n2)c(=O)n(C)c1=O	none
O=C(NCCN1CCCC1)C1CCCN(S(=O)(=O)N2CCOCC2)C1 (stereo not drawn)	none
O=C(NC1CCS(=O)(=O)C1)c1ccc(N2CCC(Cc3ccccc3)CC2)nn1 (stereo not drawn)	USP17 inh 53
Cc1cccc(NC(=O)c2c(-c3c(F)cccc3Cl)noc2C)n1	none (no result: USP28 inh, USP30 inh)
O=C(Nc1ccccc1)N1CCCN(c2ccc([N+](=O)[O-])cn2)CC1	none
COCCCn1c(C(=O)NCc2ccc(F)cc2)cc2c(=O)n3ccccc3nc21	USP17 inh 38
CC(C)[C@@H](NC(=O)C1CCN(C(=O)[C@H](N)Cc2ccccc2)CC1)C(=O)NCc1ccccc1F	USP30 inh 43
COc1cc(C(=O)N(Cc2ccccc2)c2nc3ccccc3s2)cc(OC)c1OC	none
Cc1ccc(Cl)cc1N1CCN(C(=O)CN2Cc3ccccc3C2=O)CC1	USP28 inh 47
NS(=O)(=O)c1cc(C(=O)OCC(=O)c2ccc3c(c2)OCCO3)ccc1Cl	USP28 inh 70
O=C(NCC1CCCO1)N1CCCn2nc(-c3cccnc3)cc2C1 (stereo not drawn)	none
CCOC(=O)c1cc2c(ccn2C)n1Cc1ccc(C#N)cc1	none
Cc1nc(-c2cccs2)cc(-c2cccc(Cl)c2)c1C#N	USP30 inh 37.1
CCN(CC)S(=O)(=O)c1ccc(O)c(NC(=O)COc2ccccc2F)c1	USP17 inh 33
CCc1nc(SCC(=O)N2CCCc3ccccc32)c2oc3ccccc3c2n1	USP17 inh 40.3
COc1ccccc1NC(=O)c1nn(-c2cccc(F)c2)c(OC)cc1=O	USP30 inh 76, USP17 inh 46
Cc1ccccc1CNC(=O)Cn1cnc(S(=O)(=O)N2CCCCC2)c1	none
CC(C)(O)[C@@H]1CC[C@](C)([C@H]2CC3(CCN(C(=O)c4ccc5ncccc5c4)CC3)CO2)O1	none
Cc1cn2c(=O)cc(COc3cccc(C(F)(F)F)c3)nc2s1	none
COc1ccc(-n2nnc(-c3nc(-c4ccccc4F)no3)c2N)cc1	USP17 inh 52 (no result: USP28 inh, USP30 inh)
CCN(CCCNC(=O)c1ccc(Cn2c(=O)[nH]c3ccccc3c2=O)cc1)c1ccccc1	USP17 inh 59
COc1ccccc1NC(=O)c1ccc(-c2csc(C)n2)cc1	USP17 inh 41 (no result: USP28 inh, USP30 inh)
Cc1ccc2cc(CCNC(=O)COc3ccc(Cl)cc3)c(=O)[nH]c2c1	USP17 inh 37
Cc1ccc(-n2nnc(C(=O)Nc3ccccc3F)c2C)cc1C	USP17 inh 56 (no result: USP28 inh, USP30 inh)
Cc1cc(O)c2c(=O)c3c(O)cccc3oc2c1O	USP17 inh 37
O=C(COC(=O)c1ccc(CN2CCCC2=O)cc1)c1ccc2c(c1)OCCO2	USP28 inh 90
O=C(O)C1=CC(c2ccccc2Cl)n2nnnc2N1 (stereo not drawn)	none
COc1ccc(-c2cc(C)no2)cc1S(=O)(=O)NCc1ccc2c(c1)OCO2	none
N#Cc1ccccc1Cn1c(=O)n(CCC(=O)N2CC=C(c3ccccc3)CC2)c(=O)c2ccccc21	none
CC(C)c1nnc(-c2ccc(=O)n(CC(=O)Nc3ccccc3)c2)o1	none (no result: USP17 inh)
O=C(c1ccc2c(c1)N(Cc1ccccc1F)C(=O)c1ccccc1S2(=O)=O)N1CCN(C(=O)c2ccco2)CC1	USP17 inh 38
O=c1c(Cc2ccccc2)coc2ccccc12	USP28 inh 49.9
